The values below come from PubChem BioAssay (NCATS).

Results filed as inconclusive are left out. Where a call stands in place of a potency, no number is given. The source made the active and inactive calls. Calls come from the whole dose curve; as a rule, active = well fitted inhibition curve with a large enough effect; inconclusive = small, poorly fitted or top-dose-only effect; inactive = no such curve, though single readings can be large or run the other way.
Potency is the fitted concentration of half-maximal effect.

The experiment is described as follows: Primary fluorescence-based thiol-reactive (MSTI) qHTS assay for identification of artifact compounds. (AID 1845221). Note: nearly all actives have a fitted effect of over 65% in size. The conditions noted are these: MSTI thiol-reactivity probe, 1 h; series mostly up to 53.8 µM. In a few lines: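 Reactivity toward the thiol probe MSTI (4 uM) is scored by fluorescence at Ex/Em 525/598 nm after 1 h at room temperature. Acetyl-MSTI and MSTI define the activity scale.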
A general note: In qHTS, concentration-response curves come from the screen itself.
Regarding `C/C=C/C=C/C(=O)OC1CC/C=C/C(O)C(O)C(CCC)OC1=O` (stereo unspecified), the Potency result is “inactive”.

`C=C1C2CCC3C(CCC4[C@@]3(C)CCC[C@@]4(C)C(=O)O)(C2)[C@@H]1OC(=O)/C(C)=C\C` (stereo partly specified): the Potency result is “inactive”.

Take `C[C@@]1(O)[C@H](O)[C@@H](CO)O[C@H]1n1cnc2c(=O)[nH]c(N)nc21`: the Potency entry was “inactive”.

In the case of `COC(=O)C1=CO[C@@H](O[C@@H]2O[C@H](CO)[C@@H](O)[C@H](O)[C@H]2O)[C@H]2[C@@H]1C=C[C@]21C=C([C@H](C)OC(=O)/C=C/c2ccc(O[C@@H]3O[C@H](CO)[C@@H](O)[C@H](O)[C@H]3O)cc2)C(=O)O1`, the Potency entry is “inactive”.

On to `CC1=C2C[C@@]3(C)C(CCC[C@@H]3C)C(O)C2(O)OC1=O` (stereo partly specified), for which the Potency entry is “inactive”.

Take `OC[C@H]1O[C@@H](O[C@H]2[C@H](O)[C@@H](CO)O[C@@H](OCc3ccccc3)[C@@H]2O[C@@H]2OC[C@](O)(CO)[C@H]2O)[C@H](O)[C@@H](O)[C@@H]1O`: the Potency result is “inactive”.

In the case of `CC(C)(CC(=O)N1CCCC1)NCC(=O)N1C[C@@H](F)C[C@H]1C#N`, the Potency result is “inactive”.

`CC(C)=C1C[C@@]2(C)C(=CC1=O)CC[C@@H](O)[C@@H]2C`: the Potency entry was “inactive”.

Regarding `CC(C)CC[C@@H](O)[C@](C)(O)[C@H]1CC[C@@]2(O)C3=CC(=O)[C@@H]4C[C@@H](O)[C@@H](O)C[C@]4(C)[C@H]3CC[C@]12C`, the Potency result was “inactive”.

With `C=C1C(OC(C)=O)CCC2(C)CCC(C(C)(C)O)CC12` (stereo unspecified), the Potency entry is “inactive”.

`CSC(=O)OCC1=C[C@@H]2OC(=O)C3=CO[C@@H](O[C@@H]4O[C@H](CO)[C@@H](O)[C@H](O)[C@H]4O)[C@H]1[C@@H]32`: the Potency was 6.53 µM (active).
